“And” between values parts separate entries of the source, which are not always exact repeats. Equal values may be shown once. The panel holds about 83,000 compounds, 20% with a hit somewhere; the sample as a whole holds those more often.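 Cell lines were cultured in 96-well plates, exposed to a single compound concentration, and assessed for percent growth 48 hours later.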 The source made the active and inactive calls. The calls were made as follows: active = growth percent below 10; inactive = the rest.
Each compound was assayed on MDA-MB-468 breast (assay: NCI-60 one-dose screen, 48 h (100 = growth as untreated, 0 = no growth, -100 = all killed)). Conditions: 10 µM unless noted.

| Compound | growth |
| --- | --- |
| Cc1cccc(/C=C2\CN(C(=O)OC(C)(C)C)C/C(=C\c3cccc(C)c3)C2=O)c1 | 103% (inactive) |
| COc1cc2nc(Nc3ccc(F)cc3)nc(N)c2cc1OC | 83.4% (inactive) |
| Oc1ccc(CN(Cc2ccc(C(F)(F)F)cc2)Cc2ccc(O)c3ncccc23)c2cccnc12 | 4.04% (active) |
| CC1(C)C(=O)/C(=C\c2ccco2)C[C@]2(C)[C@H]3CC=C4[C@@H]5C[C@](C)(C(=O)O)CC[C@]5(C)CC[C@@]4(C)[C@]3(C)CC[C@@H]12 | -47.2% [100 µM] (active) |
| CCCCCCCCCCC1OC(C)CC(C)O1 (stereo not given) | 98.5% (inactive) |
| COc1ccc(/C=N/C2=C(C#N)C(c3ccc(N(C)C)cc3)c3ccc4ccccc4c3O2)cc1 (stereo not given) | 84.3% (inactive) |
| CCCCCCCn1cc2c(NCCc3ccccc3)ncnc2n1 | 105% (inactive) |
| CS(=O)(=O)c1ccc(Nc2nc(N[C@H]3CCCC[C@H]3N)nc3cc[nH]c(=O)c23)cc1 | -75.2% (active) |
| COc1ccc(-c2cc(-c3ccc(Cl)cc3)nc(SCCCC(=O)NO)n2)cc1 | -56.2% (active) |
| Nc1c(C(=O)Nc2cccc(Br)c2)sc2nc3c(cc12)C(=O)CCC3 | 32.1% (inactive) |
| O=[N+]([O-])c1ccccc1N=Nc1ccc(O)cc1O | 118% (inactive) |
| FC(F)(F)c1ccc(-c2nc(-c3nc4cc(Cl)c(Cl)cc4[nH]3)c3ccccn23)cc1 | 41.9% (inactive) |
| C#CCn1c(C)cc(C)c(C#N)c1=O | 132% (inactive) |
| Fc1ccc(Cn2cc(CSc3nc4ccccc4o3)nn2)cc1 | 109% (inactive) |
| Cc1nc(N)sc1-c1csc(Nc2ccc(C(F)(F)F)cc2)n1 | -28.9% (active) |
| COC(=O)Cc1cc(COC(C)=O)ccc1C | 108% (inactive) |
| COc1cc2c(-c3nc4cc(Cl)c(F)cc4s3)cc(=O)oc2c(C)c1OC | -58.7% (active) |
| C[C@@H](C[C@H](CCO)c1ccccc1)c1ccc2ccccc2c1 | -54.1% (active) |
| CCc1c(Nc2ccc(C)cc2)[nH]c(N)nc1=S | 97.3% (inactive) |
| Cc1ccc(-c2nc(N3CCN(CC(=O)Nc4ccc(Cl)c(C(F)(F)F)c4)CC3)c3ccccc3n2)cc1 | 93.9% (inactive) |

| Compound | growth |
| --- | --- |
| c1ccc2c[n+](Cc3ccc4ccccc4n3)ccc2c1 | -0.701% (active) |
| C[C@@H]1CC2C3C[C@H](F)C4=CC(=O)C=C[C@]4(C)[C@@]3(F)[C@@H](O)C[C@]2(C)[C@@]1(O)C(=O)CO (stereo not given in full) | 102% (inactive) |
| Cc1ccc(SCN2CCN(c3cccc(Cl)c3)CC2)cc1 | 115% (inactive) |
| COc1ccc(/C=C2\C(=O)N=C3N2NC(c2cc(Br)ccc2O)C=C(C)N3c2ccccc2)cc1 (stereo not given) | 90.7% (inactive) |
| Cc1csc(NC(c2ccc(Br)cc2)c2c(C)nc3ccccn23)n1 (stereo not given) | 93.5% (inactive) |
| Oc1c(C(c2ccc(F)cc2)N2CCCCC2)ccc2cncnc12 (stereo not given) | -2.7% (active) |
| COc1ccc(-c2csc(NC(=O)CSc3nc(C)cc(=O)[nH]3)n2)cc1 | 118% (inactive) |
| C=C1C(=O)O[C@H]2[C@H]1CC/C(COC(=O)CCCc1c[nH]c3ccccc13)=C\CC[C@@]1(C)O[C@@H]21 | 23.1% (inactive) |
| COc1ccc(-c2cnc3c(-c4cccc5ncccc45)cnn3c2)cc1 | 57.1% (inactive) |
| Clc1ccc(Cc2ccncc2)cc1 | 99.2% (inactive) |
| COCCn1c(-c2csc(-c3cn(C)c4ccc(OC)cc34)n2)cc2cccnc21 | 37.9% (inactive) |
| O=C(Nn1c2c(sc1=NCc1ccccc1)C(=O)c1ccccc1C2=O)c1cc2ccc1CCc1ccc(cc1)CC2 | 80% (inactive) |
| COc1cccc(Cn2c(-c3nonc3N)nc3ccccc32)c1 | -12.2% (active) |
| CCN(CC)CCC(=O)Nc1ccc(Cn2nnc3c2C(=O)c2nnn(Cc4ccc(NC(=O)CCN(CC)CC)cc4)c2C3=O)cc1 | -66.4% (active) |
| CS(=O)(=O)N(c1cc(-c2ccc3ncnc(Nc4cccc(Cl)c4)c3c2)cnc1Cl)S(C)(=O)=O | -42.1% (active) |
| O=S(=O)(NCCNc1nccc(-c2c(-c3ccc(F)c(O)c3)nc3sccn23)n1)c1ccc(F)cc1 | 29.3% (inactive) |
| C/C=C(/C)C(=O)O[C@@H]1CC(C)(C)CC2C34OC(=O)[C@@]21CC[C@@]3(C)[C@]1(C)CCC2C(C)(C)C(=O)CC[C@]2(C)C1C[C@@H]4Cl (stereo not given in full) | 80.5% (inactive) |
| O=C1NC(=S)NC(=O)C1=Cc1cn(Cc2ccccn2)c2ccccc12 | -40.6% (active) |
| CN(C)C(=O)OCc1nc2c(N3CCOCC3)nc(-c3ccccc3)nc2n1C | -61.1% (active) |
| CCCCCCCCCCCCCCCC[N+](C)(C)CCN(Cc1ccc(OC)cc1)c1ncccn1 | -49.2% (active) and -52.1% (active) |
